This is an account of results in PubChem BioAssay (EPA / NIEHS).

The term AC50 denotes the midpoint of the concentration-response curve, whichever way the signal moves.

Molecules are shown by their SMILES. The source made the active and inactive calls. The calls were made as follows: active = hit-call score of the fitted dose curve at least 0.9, where 1 is the maximum; inactive = score below 0.9.

The nature of experiment [1]: ATG_M_61_CIS: Attagene CIS-FACTORIAL HepG2 Assay for M61 Transcription Factor (Internal Marker) (AID 2282937). Conditions: HepG2 Attagene CIS-FACTORIAL M61 internal marker reporter; actives raise or lower the signal. A digest of the protocol:
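Human liver HepG2, transient MRTU transfection (cis promoter elements), 24 h compound. Total RNA → oligo(dT) RT → PCR → FAM label → HpaI → CE. Internal background marker; bidirectional fitting, DMSO = baseline.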

Experiment [2] in a line: ATG_EGR_CIS: Attagene CIS-FACTORIAL HepG2 Assay for human Early Growth Response 1 (EGR1) (AID 2282938). Conditions: HepG2 Attagene CIS-FACTORIAL EGR reporter mRNA; actives raise or lower the signal. A digest of the protocol: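 Transient transfection of human HepG2 with multiple cis-regulated reporter units, chemical exposure 24 h, total RNA isolated. Reverse transcription, PCR, fluorescent labelling and capillary electrophoresis quantify reporter transcripts; activity fitted bidirectionally against DMSO.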

A short description of experiment [3]: ATG_ERE_CIS: Attagene CIS-FACTORIAL HepG2 Assay for Estrogen Response Element (ERE) (AID 2282940). Conditions: HepG2 ERE cis-reporter, Attagene RNA transcript; actives raise or lower the signal. A digest of the protocol: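 Readout: reporter mRNA induction by RT-PCR, FAM-labelled primer extension, HpaI digestion and capillary electrophoresis, 24 h after dosing transfected HepG2 cells. Endogenous transcription factors act on cis-element-regulated reporters. Gain or loss fitted against DMSO.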

The nature of experiment [4]: ATG_Ets_CIS: Attagene CIS-FACTORIAL HepG2 Assay for human Erythroblast Transformation Specific (ETS) (AID 2282941). Conditions: HepG2 ETS cis-reporter transcription; AC50: actives raise or lower the signal unless noted; outcome: actives raise or lower the signal unless noted. A digest of the protocol: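 After transient cis-reporter transfection, HepG2 cells receive test chemical for 24 h. Reporter mRNA levels, measured by RT-PCR and capillary electrophoresis fluorescence, are analysed bidirectionally relative to the DMSO baseline.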

The target of experiment [5] is Hepatocyte nuclear factor 3-beta (Homo sapiens) (UniProt Q9Y261). The experiment can be described thus: ATG_FoxA2_CIS: Attagene CIS-FACTORIAL HepG2 Assay for human Forkhead box A2 (FOXA2) (AID 2282942). Conditions: HepG2 cis-reporter transcription factor activity, 24 h; actives raise or lower the signal. A digest of the protocol:
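Transient MRTU transfection of HepG2 liver cells; 24 h treatment; total RNA → oligo(dT) RT → PCR → FAM primer extension → HpaI cut → CE. Bidirectional fit vs DMSO.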

A short description of experiment [6]: ATG_FoxO_CIS: Attagene CIS-FACTORIAL HepG2 Assay for human Forkhead box O (FoxO) (AID 2282943). Conditions: HepG2 Attagene cis-reporter, FoxO element, mRNA; actives raise or lower the signal. A digest of the protocol:
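Read-out: fluorescence of 6-FAM-labelled reporter cDNA fragments resolved by capillary electrophoresis. Transiently transfected HepG2 cells were dosed for 24 h; activity fitted in both directions relative to DMSO controls.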

Experiment [7] is described as follows: ATG_GATA_CIS: Attagene CIS-FACTORIAL HepG2 Assay for human GATA Binding Protein (AID 2282944). Conditions: HepG2 GATA cis-element reporter, Attagene multiplex mRNA; actives raise or lower the signal. A digest of the protocol:
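Read-out: fluorescent reporter mRNA fragments resolved by capillary electrophoresis after RT-PCR. Human liver HepG2 cells carried transiently transfected cis-regulated reporter constructs; chemicals incubated 24 h; gain or loss of signal fitted relative to DMSO.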

Experiment [8] can be described thus: ATG_GLI_CIS: Attagene CIS-FACTORIAL HepG2 Assay for human Zinc Finger Protein GLI1 (AID 2282945). Conditions: HepG2, Attagene cis-factorial reporter mRNA, GLI element; actives raise or lower the signal. A digest of the protocol:
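Transiently transfected HepG2 cells report endogenous transcription factor activity via cis-element-driven reporter units. After 24 h compound exposure, reporter mRNA was measured by RT-PCR with capillary electrophoresis; bidirectional fitting against DMSO baseline.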

Experiment [9] can be described thus: ATG_M_19_CIS: Attagene CIS-FACTORIAL HepG2 Assay for M19 Transcription Factor (Internal Marker) (AID 2282939). Conditions: HepG2 Attagene CIS-FACTORIAL M19 internal marker reporter; actives raise or lower the signal. A digest of the protocol:
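Readout: fluorescent reporter-transcript fragments by capillary electrophoresis after RT-PCR. Human HepG2 liver cells carried transfected MRTU constructs reporting endogenous transcription-factor activity; exposure 24 h. Gain or loss of signal fitted relative to DMSO.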

For experiment [10], the target named is Bile acid receptor (Homo sapiens) (UniProt Q96RI1). The experiment can be described thus: ATG_IR1_CIS: Attagene CIS-FACTORIAL HepG2 Assay for human Nuclear Receptor Subfamily 1 Group H Member 4 (NR1H4), IR1 submotif (AID 2282946). Conditions: IR1 reporter transcription, actives raise or lower the signal. A digest of the protocol:
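HepG2 cells transiently transfected with multiple cis-promoter-driven reporter units to measure endogenous transcription factor activity; 24 h exposure. Reporter mRNA read by RT-PCR, FAM labelling, HpaI digestion and capillary electrophoresis. Bidirectional fit versus DMSO.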

Chain of Bile acid receptor (Homo sapiens) (Q96RI1 whole entry, looked up): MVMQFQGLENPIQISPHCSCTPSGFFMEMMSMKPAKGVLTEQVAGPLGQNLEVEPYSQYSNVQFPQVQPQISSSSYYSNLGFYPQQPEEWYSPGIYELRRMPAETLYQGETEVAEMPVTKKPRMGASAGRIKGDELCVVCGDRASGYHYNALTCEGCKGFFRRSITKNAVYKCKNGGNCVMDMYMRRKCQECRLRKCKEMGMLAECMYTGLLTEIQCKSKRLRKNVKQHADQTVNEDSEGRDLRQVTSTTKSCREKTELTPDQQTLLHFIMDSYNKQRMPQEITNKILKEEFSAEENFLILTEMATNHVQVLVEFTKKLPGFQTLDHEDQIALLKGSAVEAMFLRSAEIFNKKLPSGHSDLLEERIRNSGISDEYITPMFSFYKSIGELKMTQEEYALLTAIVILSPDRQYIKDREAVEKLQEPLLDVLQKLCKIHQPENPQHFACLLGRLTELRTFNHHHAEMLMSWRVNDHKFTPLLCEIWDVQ
Chain of Hepatocyte nuclear factor 3-beta (Homo sapiens) (Q9Y261 whole entry, looked up): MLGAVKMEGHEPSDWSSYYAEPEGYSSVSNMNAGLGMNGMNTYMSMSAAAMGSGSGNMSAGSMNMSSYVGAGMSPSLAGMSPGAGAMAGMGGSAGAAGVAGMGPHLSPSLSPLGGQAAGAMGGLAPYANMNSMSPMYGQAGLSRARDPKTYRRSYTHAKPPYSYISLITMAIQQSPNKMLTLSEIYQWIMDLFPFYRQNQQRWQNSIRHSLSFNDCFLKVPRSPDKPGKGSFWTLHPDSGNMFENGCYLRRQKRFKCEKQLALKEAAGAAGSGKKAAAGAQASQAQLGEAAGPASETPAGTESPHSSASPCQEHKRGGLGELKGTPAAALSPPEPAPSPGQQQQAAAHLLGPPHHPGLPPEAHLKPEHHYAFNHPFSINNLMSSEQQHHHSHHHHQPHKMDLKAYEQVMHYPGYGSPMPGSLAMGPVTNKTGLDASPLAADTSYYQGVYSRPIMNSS

In the case of `N=C(N)c1ccc(OCCCCCOc2ccc(C(=N)N)cc2)cc1`, the outcome in [1], in [4], in [5], in experiment [6], in experiment [7] and in [8] was inactive. The AC50 is 87.5 µM (active) in experiment [2] and 23.2 µM (active) in experiment [3].

In the case of `CCCCCCCCCCCC`, the call in experiment [1], in experiment [2], in [9], in experiment [4], in [5] and in [7] was inactive. Further, the call in [8] was inactive.

For `CCOC=O`, the call in [1], in experiment [2], in experiment [4], in experiment [6], in experiment [7] and in experiment [8] was inactive. Further, the compound was classed as inactive in [10]. Further, the AC50 in experiment [3] was 59.3 µM (active).

In the case of `CC(C)(c1ccc(Oc2ccc(N)cc2)cc1)c1ccc(Oc2ccc(N)cc2)cc1`, the compound was classed as inactive in experiment [1], in [2], in [3], in [4], in [5] and in [7]. For the same compound, the outcome in experiment [8] and in [10] was inactive.

As to `CCCCCCCCCCCCCCC`, the compound was called inactive in [1], in experiment [2], in [4], in experiment [5], in experiment [6] and in experiment [7]. For the same compound, the outcome in experiment [8] was inactive.

In the case of `CC(=O)CC(C)C`, the outcome in experiment [1], in [2], in experiment [9], in [4], in experiment [5] and in experiment [6] was inactive. The compound was called inactive in experiment [7], in experiment [8] and in [10].

Consider `OCC(CO)(CBr)CBr`, for which the compound was called inactive in [1], in [2], in experiment [9], in experiment [4], in [6] and in experiment [7]. Moreover, the compound was called inactive in experiment [8] and in [10].

As for `CCOC(OCC)C(=O)c1ccccc1`, the compound was classed as inactive in experiment [1], in experiment [2], in experiment [4], in experiment [5], in experiment [7] and in experiment [8]. The result in [10] was inactive. Also, the concentration at half-maximal activity (AC50) in [3] was 77.6 µM (active).

For the compound `CCN(CC)CC`, the compound was called inactive in experiment [1], in experiment [2], in experiment [3], in [5], in experiment [6] and in experiment [7]. In addition, the compound was classed as inactive in [8] and in experiment [10].

For `Cc1ccc(S(=O)(=O)O)cc1`, the compound was classed as inactive in [1], in [2], in [5], in [7] and in experiment [8].

Turning to `CNNCc1ccc(C(=O)NC(C)C)cc1`, the compound was classed as inactive in [1], in experiment [2], in [4], in experiment [5], in [7] and in [8].

For the compound `CCCCCCCCCC=CCC1CC(=O)OC1=O` (centres undefined), the call in experiment [1], in experiment [2], in experiment [4], in experiment [6], in [7] and in experiment [8] was inactive. In addition, in experiment [10], the compound was classed as inactive.

As to `FC(OC(F)(F)C(F)(F)C(F)(F)F)C(F)(F)F` (centres undefined), the compound was called inactive in [1], in experiment [2], in [3], in experiment [5], in [6] and in experiment [7]. The compound was called inactive in experiment [8] and in [10].

With `Oc1c(Cl)ccc(Cl)c1Cl`, the compound was called inactive in experiment [1], in experiment [2], in experiment [3], in experiment [4], in [5] and in [6]. For the same compound, the outcome in experiment [7], in [8] and in experiment [10] was inactive.

Take `O=P(O)(O)CCC(F)(F)C(F)(F)C(F)(F)C(F)(F)C(F)(F)C(F)(F)C(F)(F)C(F)(F)F`: the result in experiment [1], in experiment [2], in experiment [3], in experiment [5], in experiment [7] and in [8] was inactive. Besides, in experiment [10], the outcome was inactive.

Take `CCC1CO1` (centres undefined): the call in [1], in [2], in experiment [9], in experiment [4], in experiment [5] and in experiment [6] was inactive. Also, the outcome in experiment [7], in experiment [8] and in experiment [10] was inactive.

`COC(=O)C(F)(F)C(F)(F)C(F)(F)C(F)(F)C(F)(F)F`: the call in experiment [1], in experiment [2], in [3], in [4], in [5] and in experiment [6] was inactive. Also, the compound was called inactive in experiment [7], in [8] and in [10].

Take `Cc1[nH]nc2c1N=C(c1ccccc1Cl)c1cc([N+](=O)[O-])ccc1N2`: the outcome in experiment [1], in experiment [2], in experiment [9], in [5], in [6] and in [7] was inactive. Further, the compound was classed as inactive in experiment [8]. Further, the AC50 in experiment [10] is 2.08 µM (active).
